Results reported in PubChem BioAssay (NCI).
The panel holds about 83,000 compounds, 20% with a hit somewhere; the sample as a whole holds those more often.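 Results are percent growth after 48 hours of single-concentration exposure. 100 means growth as in untreated cells, lower positive values show inhibition; negative values down to -100 show cell death.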 A number with no mark means an inactive call. The source made the active and inactive calls. How the source made its calls: active means growth percent below 10; inactive means the rest.

Test system: DU-145 prostate
Test: NCI-60 one-dose screen, 48 h (100 = growth as untreated, 0 = no growth, -100 = all killed)
Conditions: 10 µM

Q: `CC(=O)OC1CC2C(C)(C)OC3CC(=O)OCC32C2CCC3(C)C(=CCC3c3ccoc3)C12C` (stereo not given) was tested. Which growth did it give?
A: The growth was 92.5%.

Q: How did the growth turn out when `CCC(O)CC(CC)CO` (stereo not given) was run?
A: The growth was 121%.

Q: With `CC(=Nc1ccccc1)C1=C(O)C(Cc2cccc(F)c2)NC1=O` (stereo not given) as the compound, how does the growth read?
A: The growth was -37.9% (active).

Q: How did the growth turn out when `Cc1c(O)cccc1O` was run?
A: Its growth is 124%.

Q: With `CC1CCCCN1C(=S)Nc1ccc(S(=O)(=O)N2CCCCC2)cc1` (stereo not given) as the compound, how does the growth read?
A: The growth was 106%.

Q: `C=C1CC/C=C(\C)C(=O)C[C@@H]2[C@@H]1CC2(C)C` was tested. Which growth did it give?
A: Its growth is 102%.

Q: For `N#C/C(=C\c1cc(O)c(O)c(O)c1)C(N)=O`, which growth is on record?
A: Its growth is 93.6%.

Q: With `C#CCSc1nnnn1-c1ccc(Br)c(C)c1` as the compound, how does the growth read?
A: The growth was 107%.

Q: How did the growth turn out when `Brc1cnc2ccccc2c1` was run?
A: Its growth is 102%.

Q: For `O=C1C=C(O)C(=O)C=C1O`, which growth is on record?
A: The growth was 119%.

Q: `COC(=O)Nc1nc2ccc(C(=O)c3ccc(F)cc3)cc2[nH]1` was tested. Which growth did it give?
A: The growth was -31% (active).

Q: `CCOC(=O)C1=C(C)NC(=O)NC1c1cccs1` (stereo not given) was tested. Which growth did it give?
A: Its growth is 122%.

Q: With `CCOC(=O)Nc1cc2c(c(N)n1)N=C(c1ccccc1)CO2` as the compound, how does the growth read?
A: Its growth is 10.6%.

Q: With `COC(=O)c1cccnc1` as the compound, how does the growth read?
A: The growth was 107%.

Q: With `O=[N+]([O-])c1cccc(C(F)(F)F)c1` as the compound, how does the growth read?
A: The growth was 120%.

Q: For `CC(=O)Cc1ccc(-c2ccccc2)cc1`, which growth is on record?
A: Its growth is 107%.

Q: Which growth does the source give for `Cc1ccc(C(=O)NC2c3ccccc3Oc3ccccc32)cc1` here?
A: The growth was 88.2%.

Q: `CC1(c2ccccc2)NC(=O)NC1=O` (stereo not given) was tested. Which growth did it give?
A: Its growth is 125%.

Q: How did the growth turn out when `COc1cc2c3c(n(C)c(=O)c2cc1OC)-c1cc2c(cc1C3=O)OCO2` was run?
A: Its growth is 56.5%.

Q: With `O=[N+]([O-])c1ccc(-c2ncc(-c3ccc(Br)cc3)o2)cc1` as the compound, how does the growth read?
A: Its growth is 112%.
